Assay results published in ChEMBL document CHEMBL1961873, “Compounds: GSK PKIS; Assays: Nanosyn kinase panel” (2012).

Experiments:
[1] = tested on: Proto-oncogene tyrosine-protein kinase receptor Ret (Homo sapiens), P07949 [Y791F]; settings: at 1 µM
[2] = molecular target: Macrophage-stimulating protein receptor (Homo sapiens) (UniProt Q04912); settings: at 0.1 µM
[3] = molecular target: Macrophage-stimulating protein receptor (Homo sapiens) (UniProt Q04912); settings: at 1 µM
[4] = molecular target: Proto-oncogene tyrosine-protein kinase ROS (Homo sapiens) (UniProt P08922); settings: at 0.1 µM
[5] = molecular target: Proto-oncogene tyrosine-protein kinase ROS (Homo sapiens) (UniProt P08922); settings: at 1 µM
[6] = molecular target: Proto-oncogene tyrosine-protein kinase Src (Homo sapiens) (UniProt P12931); settings: at 0.1 µM
[7] = molecular target: Proto-oncogene tyrosine-protein kinase Src (Homo sapiens) (UniProt P12931); settings: at 1 µM
[8] = molecular target: Tyrosine-protein kinase Srms (Homo sapiens) (UniProt Q9H3Y6); settings: at 0.1 µM
[9] = molecular target: Tyrosine-protein kinase Srms (Homo sapiens) (UniProt Q9H3Y6); settings: at 1 µM
[10] = molecular target: Tyrosine-protein kinase SYK (Homo sapiens) (UniProt P43405); settings: at 0.1 µM
[11] = molecular target: Tyrosine-protein kinase SYK (Homo sapiens) (UniProt P43405); settings: at 1 µM
[12] = molecular target: T1, Tyrosine-protein kinase Tec (Homo sapiens) (UniProt P42680); settings: at 0.1 µM
T1 sequence (whole entry): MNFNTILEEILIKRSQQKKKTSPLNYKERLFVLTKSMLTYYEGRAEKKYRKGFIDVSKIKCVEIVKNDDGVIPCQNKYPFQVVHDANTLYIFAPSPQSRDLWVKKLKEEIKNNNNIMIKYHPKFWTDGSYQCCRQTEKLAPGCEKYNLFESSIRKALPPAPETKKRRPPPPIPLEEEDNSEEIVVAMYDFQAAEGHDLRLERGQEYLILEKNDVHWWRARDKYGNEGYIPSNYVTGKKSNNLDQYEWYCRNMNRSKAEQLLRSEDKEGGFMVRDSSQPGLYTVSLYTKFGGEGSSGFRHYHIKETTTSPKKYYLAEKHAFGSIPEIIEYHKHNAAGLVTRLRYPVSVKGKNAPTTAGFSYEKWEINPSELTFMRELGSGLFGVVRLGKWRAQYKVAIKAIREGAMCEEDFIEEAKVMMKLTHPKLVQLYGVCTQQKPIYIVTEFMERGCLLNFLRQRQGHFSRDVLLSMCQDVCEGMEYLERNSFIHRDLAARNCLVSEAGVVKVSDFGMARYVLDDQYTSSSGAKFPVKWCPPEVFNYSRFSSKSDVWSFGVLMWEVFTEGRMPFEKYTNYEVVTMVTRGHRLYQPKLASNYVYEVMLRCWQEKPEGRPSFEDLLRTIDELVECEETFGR

[13] = molecular target: T1, Tyrosine-protein kinase Tec (Homo sapiens); settings: at 1 µM
[14] = molecular target: Angiopoietin-1 receptor (Homo sapiens) (UniProt Q02763); settings: at 0.1 µM
[15] = molecular target: Angiopoietin-1 receptor (Homo sapiens) (UniProt Q02763); settings: at 1 µM
[16] = molecular target: T2, Non-receptor tyrosine-protein kinase TNK1 (Homo sapiens) (UniProt Q13470); settings: at 0.1 µM
T2 sequence (whole entry): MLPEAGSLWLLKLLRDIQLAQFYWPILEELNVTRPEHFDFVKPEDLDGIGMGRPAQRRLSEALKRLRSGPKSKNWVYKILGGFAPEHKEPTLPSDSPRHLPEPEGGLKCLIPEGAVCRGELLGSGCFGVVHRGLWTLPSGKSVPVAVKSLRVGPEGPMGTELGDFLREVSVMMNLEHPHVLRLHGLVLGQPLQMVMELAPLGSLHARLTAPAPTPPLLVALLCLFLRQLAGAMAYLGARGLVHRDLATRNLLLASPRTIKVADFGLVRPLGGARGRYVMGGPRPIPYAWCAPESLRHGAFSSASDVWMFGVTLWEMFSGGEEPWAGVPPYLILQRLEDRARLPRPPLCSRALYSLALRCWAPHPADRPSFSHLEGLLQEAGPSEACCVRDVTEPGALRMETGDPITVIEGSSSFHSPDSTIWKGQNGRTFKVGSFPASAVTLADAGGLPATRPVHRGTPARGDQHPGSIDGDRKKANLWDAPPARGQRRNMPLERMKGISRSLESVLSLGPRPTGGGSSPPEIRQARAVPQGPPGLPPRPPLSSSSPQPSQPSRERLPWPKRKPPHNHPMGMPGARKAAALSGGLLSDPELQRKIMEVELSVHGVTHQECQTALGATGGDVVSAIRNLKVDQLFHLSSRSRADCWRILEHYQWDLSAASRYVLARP

[17] = molecular target: T2, Non-receptor tyrosine-protein kinase TNK1 (Homo sapiens); settings: at 1 µM
[18] = molecular target: Activated CDC42 kinase 1 (Homo sapiens) (UniProt Q07912); settings: at 0.1 µM
[19] = molecular target: Activated CDC42 kinase 1 (Homo sapiens) (UniProt Q07912); settings: at 1 µM
[20] = molecular target: High affinity nerve growth factor receptor (Homo sapiens) (UniProt P04629); settings: at 0.1 µM;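 also: each value is a mean of replicate percent inhibition readings against TRKA kinase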
Sequence of High affinity nerve growth factor receptor (Homo sapiens) (P04629 33-796 limits assumed): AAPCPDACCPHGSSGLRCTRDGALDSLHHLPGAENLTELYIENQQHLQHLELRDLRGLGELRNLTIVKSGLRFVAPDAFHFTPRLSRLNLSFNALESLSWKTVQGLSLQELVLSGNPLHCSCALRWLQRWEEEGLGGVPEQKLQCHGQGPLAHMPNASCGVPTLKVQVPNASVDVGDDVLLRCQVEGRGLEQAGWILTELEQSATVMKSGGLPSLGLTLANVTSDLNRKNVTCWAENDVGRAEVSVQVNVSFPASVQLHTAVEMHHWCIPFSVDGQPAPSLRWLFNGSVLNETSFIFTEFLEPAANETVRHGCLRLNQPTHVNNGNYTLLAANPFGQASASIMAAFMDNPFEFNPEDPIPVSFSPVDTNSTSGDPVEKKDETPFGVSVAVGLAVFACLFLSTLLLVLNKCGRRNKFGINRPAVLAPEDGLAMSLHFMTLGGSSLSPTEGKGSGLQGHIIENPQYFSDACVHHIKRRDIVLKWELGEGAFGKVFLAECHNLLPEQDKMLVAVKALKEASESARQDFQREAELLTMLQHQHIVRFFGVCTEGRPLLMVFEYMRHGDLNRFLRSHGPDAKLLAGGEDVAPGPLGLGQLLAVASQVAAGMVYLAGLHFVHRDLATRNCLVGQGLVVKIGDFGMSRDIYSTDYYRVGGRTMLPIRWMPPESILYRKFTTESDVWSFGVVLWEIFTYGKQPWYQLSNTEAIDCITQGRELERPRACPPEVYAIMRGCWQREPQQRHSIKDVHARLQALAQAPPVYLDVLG

Sequence of Proto-oncogene tyrosine-protein kinase Src (Homo sapiens) (P12931 2-536 limits assumed): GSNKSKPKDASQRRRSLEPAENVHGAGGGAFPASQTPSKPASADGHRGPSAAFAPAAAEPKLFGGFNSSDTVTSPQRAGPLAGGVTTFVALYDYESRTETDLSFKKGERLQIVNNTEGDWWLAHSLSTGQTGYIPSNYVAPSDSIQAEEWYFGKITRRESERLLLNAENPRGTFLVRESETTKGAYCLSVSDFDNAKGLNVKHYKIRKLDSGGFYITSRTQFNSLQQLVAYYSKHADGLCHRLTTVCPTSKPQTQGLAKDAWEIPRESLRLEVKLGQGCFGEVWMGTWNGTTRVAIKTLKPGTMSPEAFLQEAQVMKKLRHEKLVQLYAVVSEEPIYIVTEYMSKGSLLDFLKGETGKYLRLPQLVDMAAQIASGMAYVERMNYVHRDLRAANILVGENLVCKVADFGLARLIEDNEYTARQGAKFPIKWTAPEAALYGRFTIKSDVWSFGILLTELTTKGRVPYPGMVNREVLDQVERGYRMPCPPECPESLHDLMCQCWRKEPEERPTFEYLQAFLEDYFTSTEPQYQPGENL
Sequence of Proto-oncogene tyrosine-protein kinase ROS (Homo sapiens) (P08922 whole entry): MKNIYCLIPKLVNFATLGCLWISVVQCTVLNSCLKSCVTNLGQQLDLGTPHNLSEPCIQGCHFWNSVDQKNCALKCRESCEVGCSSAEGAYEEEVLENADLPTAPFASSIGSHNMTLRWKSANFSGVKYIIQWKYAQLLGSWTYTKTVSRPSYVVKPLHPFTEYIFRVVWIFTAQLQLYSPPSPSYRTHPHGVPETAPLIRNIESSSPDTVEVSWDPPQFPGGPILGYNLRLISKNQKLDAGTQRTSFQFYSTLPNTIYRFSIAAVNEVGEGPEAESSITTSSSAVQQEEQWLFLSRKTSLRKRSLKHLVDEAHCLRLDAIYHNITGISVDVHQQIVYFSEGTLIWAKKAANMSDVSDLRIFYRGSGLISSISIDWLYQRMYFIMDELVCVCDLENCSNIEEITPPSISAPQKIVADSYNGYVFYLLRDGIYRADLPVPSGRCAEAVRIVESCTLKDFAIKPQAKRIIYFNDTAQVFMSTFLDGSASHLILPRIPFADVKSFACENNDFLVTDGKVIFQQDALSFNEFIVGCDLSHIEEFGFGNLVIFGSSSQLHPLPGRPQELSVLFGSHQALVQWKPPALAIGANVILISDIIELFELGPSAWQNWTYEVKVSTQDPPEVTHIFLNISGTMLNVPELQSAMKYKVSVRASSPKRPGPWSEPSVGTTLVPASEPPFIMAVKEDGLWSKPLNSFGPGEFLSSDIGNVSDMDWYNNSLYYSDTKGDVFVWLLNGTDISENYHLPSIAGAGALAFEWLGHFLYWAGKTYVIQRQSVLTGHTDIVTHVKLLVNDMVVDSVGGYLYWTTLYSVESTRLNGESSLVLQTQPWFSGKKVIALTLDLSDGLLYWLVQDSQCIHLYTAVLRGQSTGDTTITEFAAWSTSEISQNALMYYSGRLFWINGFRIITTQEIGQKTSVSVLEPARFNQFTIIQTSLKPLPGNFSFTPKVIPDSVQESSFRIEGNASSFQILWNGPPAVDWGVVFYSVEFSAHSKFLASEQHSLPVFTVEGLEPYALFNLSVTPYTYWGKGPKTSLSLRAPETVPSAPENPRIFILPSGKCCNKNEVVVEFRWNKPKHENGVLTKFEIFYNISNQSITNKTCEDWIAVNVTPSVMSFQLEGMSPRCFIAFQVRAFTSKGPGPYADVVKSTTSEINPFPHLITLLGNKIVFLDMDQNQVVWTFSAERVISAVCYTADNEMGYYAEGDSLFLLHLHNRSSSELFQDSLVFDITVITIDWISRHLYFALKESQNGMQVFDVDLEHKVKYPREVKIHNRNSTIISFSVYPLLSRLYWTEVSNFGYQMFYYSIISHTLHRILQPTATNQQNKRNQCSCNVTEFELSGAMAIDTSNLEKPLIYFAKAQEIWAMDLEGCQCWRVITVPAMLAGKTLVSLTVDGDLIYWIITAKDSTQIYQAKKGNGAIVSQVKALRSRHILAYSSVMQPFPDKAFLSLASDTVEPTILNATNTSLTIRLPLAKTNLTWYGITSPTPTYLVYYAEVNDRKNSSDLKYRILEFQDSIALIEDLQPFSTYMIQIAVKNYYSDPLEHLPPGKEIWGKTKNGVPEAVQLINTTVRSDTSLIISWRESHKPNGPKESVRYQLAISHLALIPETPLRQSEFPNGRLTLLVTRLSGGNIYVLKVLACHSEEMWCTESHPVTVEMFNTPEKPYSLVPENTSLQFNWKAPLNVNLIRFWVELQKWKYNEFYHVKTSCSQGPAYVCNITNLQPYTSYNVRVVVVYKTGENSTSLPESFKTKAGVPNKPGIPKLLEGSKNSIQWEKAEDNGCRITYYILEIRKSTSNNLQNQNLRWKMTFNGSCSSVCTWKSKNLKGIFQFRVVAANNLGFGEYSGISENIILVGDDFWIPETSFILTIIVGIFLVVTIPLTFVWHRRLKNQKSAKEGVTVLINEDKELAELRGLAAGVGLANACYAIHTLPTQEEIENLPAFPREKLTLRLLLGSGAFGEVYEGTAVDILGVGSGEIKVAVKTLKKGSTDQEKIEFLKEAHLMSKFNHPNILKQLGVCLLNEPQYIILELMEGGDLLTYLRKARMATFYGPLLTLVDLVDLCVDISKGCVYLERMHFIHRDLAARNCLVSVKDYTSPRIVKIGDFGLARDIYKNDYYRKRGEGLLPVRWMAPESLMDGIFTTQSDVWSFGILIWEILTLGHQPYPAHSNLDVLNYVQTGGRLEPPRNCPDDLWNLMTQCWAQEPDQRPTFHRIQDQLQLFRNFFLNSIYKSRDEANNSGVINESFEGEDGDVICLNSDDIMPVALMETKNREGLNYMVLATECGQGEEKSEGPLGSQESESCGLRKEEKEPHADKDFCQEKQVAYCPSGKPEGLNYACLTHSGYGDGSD
Sequence of Angiopoietin-1 receptor (Homo sapiens) (Q02763 whole entry): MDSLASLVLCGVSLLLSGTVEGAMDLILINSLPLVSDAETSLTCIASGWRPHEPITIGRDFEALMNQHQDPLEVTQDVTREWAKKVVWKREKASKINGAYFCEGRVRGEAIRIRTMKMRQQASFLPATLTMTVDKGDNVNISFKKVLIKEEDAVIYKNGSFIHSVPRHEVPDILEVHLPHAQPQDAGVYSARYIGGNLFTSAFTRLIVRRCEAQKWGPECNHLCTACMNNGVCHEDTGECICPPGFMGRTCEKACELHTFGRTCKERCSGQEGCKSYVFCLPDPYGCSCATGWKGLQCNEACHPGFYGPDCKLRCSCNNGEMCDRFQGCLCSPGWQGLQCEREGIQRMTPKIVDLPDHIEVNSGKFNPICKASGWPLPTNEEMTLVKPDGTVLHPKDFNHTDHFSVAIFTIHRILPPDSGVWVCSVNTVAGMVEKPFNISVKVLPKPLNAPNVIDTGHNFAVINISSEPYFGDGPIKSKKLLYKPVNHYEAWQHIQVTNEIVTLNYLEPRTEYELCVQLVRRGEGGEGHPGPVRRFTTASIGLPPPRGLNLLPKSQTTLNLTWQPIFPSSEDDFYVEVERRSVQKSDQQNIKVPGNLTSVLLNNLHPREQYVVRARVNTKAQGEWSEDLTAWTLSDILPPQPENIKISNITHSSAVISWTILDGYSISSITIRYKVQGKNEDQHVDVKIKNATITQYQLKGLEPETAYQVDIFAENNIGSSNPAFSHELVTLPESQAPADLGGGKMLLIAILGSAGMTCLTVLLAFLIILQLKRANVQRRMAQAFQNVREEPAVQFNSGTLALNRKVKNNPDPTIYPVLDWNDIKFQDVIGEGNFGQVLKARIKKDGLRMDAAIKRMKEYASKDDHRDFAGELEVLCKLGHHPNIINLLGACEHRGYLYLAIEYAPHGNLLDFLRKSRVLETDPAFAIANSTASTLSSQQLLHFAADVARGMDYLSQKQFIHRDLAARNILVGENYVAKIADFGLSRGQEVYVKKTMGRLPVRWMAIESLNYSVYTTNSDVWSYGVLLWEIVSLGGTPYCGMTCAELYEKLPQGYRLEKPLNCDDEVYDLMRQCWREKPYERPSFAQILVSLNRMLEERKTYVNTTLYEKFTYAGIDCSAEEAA

SMILES	inhibition [1] [%]	inhibition [2] [%]	inhibition [3] [%]	inhibition [4] [%]	inhibition [5] [%]	inhibition [6] [%]	inhibition [7] [%]	inhibition [8] [%]	inhibition [9] [%]	inhibition [10] [%]	inhibition [11] [%]	inhibition [12] [%]	inhibition [13] [%]	inhibition [14] [%]	inhibition [15] [%]	inhibition [16] [%]	inhibition [17] [%]	inhibition [18] [%]	inhibition [19] [%]	inhibition [20] [%]
CS(=O)(=O)Nc1ccc(-c2ccc3c(NC(=O)C4CC4)n[nH]c3c2)cc1	6.93	1.04	7.91	11.3	11.7	-4.32	8.03	-0.44	0.5	-4.62	-1.82	3.96	7.11	2.18	10.9	2.68	5.17	1.26	3.12	2.98
COc1cc(N2CCN(C(C)C)CC2)ccc1Nc1nc(Nc2cccc3ncccc23)c2cc[nH]c2n1	14.2	-0.12	1.56	7.82	45.3	2	0.42	0.04	0.63	-1.08	-0.52	0.93	-0.14	3.15	7.32	0.11	22.3	1.12	13.2	1.86
CC1(C)CC(n2cnc(-c3ccc(F)cc3)c2-c2ccnc(N)n2)CC(C)(C)N1	1.67	2.97	5.62	5.01	7.73	-1.43	5.26	0.52	-1.76	-1.03	0.92	1.41	-0.41	1.61	3.96	-0.43	-1.61	-0.24	0.43	6.46
Cc1cc(O)cc(C)c1/C=C/c1cncc(C(=O)OC(C)(C)C)c1	12.1	8.51	8.66	6.94	10.4	14.1	58.6	10.2	43.4	-0.49	0.64	5.96	30.2	2.09	3.67	2.08	15.7	1.33	4.9	3.36
Cn1c(-c2nonc2N)nc2cnccc21	7.82	5.57	-0.92	2.77	3.73	-0.58	6.9	0.1	4.56	-1.4	0.59	4.08	3.99	1.46	2.07	1.08	0.76	0.75	0.19	1.03
Cc1ccc(-c2cc3c(NC(=O)C4CC4)ncnc3o2)cc1	12.9	-0.25	11.4	11.1	16.3	1.85	24.4	-1.85	-5.36	-5.27	-1.6	5.2	13.1	3.09	4.4	3.37	6.56	1.58	4.37	4.74
NC(=O)c1ccc2c(-c3ccnc(NCCCO)n3)c(-c3ccc(F)cc3)nn2c1	19.4	2.03	9.13	8.51	10.6	0.24	12.9	15	4.79	-5.36	-0.6	5.81	16.1	5.27	6.83	4.67	2.83	0.88	5	3.75
CS(=O)(=O)Nc1ccc(-c2cc(-c3ccccc3)cc(C(N)=O)c2N)cc1	3.96	-0.02	-1.34	4.8	6.51	2.73	4.51	-2.19	-2.04	-0.83	0.38	0.8	1.3	0.34	0.58	1.13	5.5	-0.09	-0.33	3.2
COc1cc(N2CCN(C(C)C)CC2)ccc1Nc1nc(Nc2cccc(F)c2C(=O)O)c2cc[nH]c2n1	11.6	0.36	2.96	13.8	54.7	-3.89	8.5	-1.76	5.01	-4.66	-7.57	4.02	5.87	2.04	5.53	8.72	53.4	1.91	5.95	4.69
